PubChem BioAssay (Tox21)
Results filed as inconclusive are left out. Active and inactive are the calls of the source. Unless noted, calls follow the shape of the dose curve; as a rule, active = well fitted curve in the direction sought with a large enough effect in the repeat runs; inconclusive = weak or mixed curves; inactive = no such curve, though single readings can be large; an effect the other way counts as inactive or inconclusive.

Columns and labels:
[1] = qHTS assay to identify small molecule antagonists of the sonic hedgehog signaling (Shh) pathway (AID 1259369; calls by dose curve; also: nearly all actives have a fitted effect of over 45% in size)
Method in brief: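 Luminescence readout: firefly Luc under Gli1 response element in 3T3Gli1-Luc cells (NIH/3T3 clone). Antagonist mode, stimulation by conditioned medium; compound exposure 24hr at 37 C, 5% CO2.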

[2] = target: Estrogen receptor beta (Homo sapiens) (UniProt Q92731); assay: qHTS assay to identify small molecule agonists of the estrogen receptor beta (ER-beta) signaling pathway (AID 1259377; active = well fitted activation curve with a large enough effect in the signal ratio in the repeat runs, not every such curve was filed as active; the % refers to the signal ratio)
Estrogen receptor beta (Homo sapiens), sequence (Q92731 whole entry, looked up): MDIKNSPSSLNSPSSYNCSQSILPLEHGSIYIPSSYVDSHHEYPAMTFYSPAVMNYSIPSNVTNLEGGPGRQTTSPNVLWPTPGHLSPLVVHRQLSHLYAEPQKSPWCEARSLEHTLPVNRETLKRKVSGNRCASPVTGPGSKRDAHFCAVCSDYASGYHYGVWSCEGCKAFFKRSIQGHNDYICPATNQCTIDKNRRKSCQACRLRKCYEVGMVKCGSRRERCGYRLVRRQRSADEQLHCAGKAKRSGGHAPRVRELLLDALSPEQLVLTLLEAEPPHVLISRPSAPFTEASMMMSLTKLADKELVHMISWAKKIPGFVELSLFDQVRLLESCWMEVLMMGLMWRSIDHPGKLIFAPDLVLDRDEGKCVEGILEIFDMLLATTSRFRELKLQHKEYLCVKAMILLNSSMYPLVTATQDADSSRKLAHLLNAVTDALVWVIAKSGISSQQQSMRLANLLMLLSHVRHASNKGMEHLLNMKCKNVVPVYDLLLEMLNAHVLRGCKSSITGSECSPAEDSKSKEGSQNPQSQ
Method in brief: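 Beta-lactamase reporter readout: fluorescence of LiveBLAzer B/G FRET substrate after 2 h at room temperature, following 16 h compound treatment of ER-beta-UAS-bla HEK293T cells at 37C in 2% charcoal-stripped FBS medium.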

[3] = target: Estrogen receptor beta (Homo sapiens) (UniProt Q92731); assay: qHTS assay to identify small molecule antagonists of the estrogen receptor beta (ER-beta) signaling pathway (AID 1259378; active = well fitted inhibition curve with a large enough effect in the signal ratio in the repeat runs, not every such curve was filed as active; the % refers to the signal ratio; also: potency is read from the fitted curve at half-maximal effect)
Method in brief: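 Antagonist mode: compounds added to beta-lactamase reporter HEK293T ER-beta-UAS cells stimulated with E2 (1nM final), 16 hr at 37C. LiveBLAzer B/G FRET substrate, 2 hours room temperature, fluorescence read-out.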

[4] = qHTS assay to identify small molecule agonists of the androgen receptor (AR) signaling pathway in the presence of an antagonist - cell viability counter screen (AID 1259379);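 also: MDA-kb2 human breast cancer cells carrying an MMTV luciferase reporter; series mostly up to about 92 µM; nearly all actives have a fitted effect of over 25% in size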
Method in brief: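 Viability counter screen: CellTiter-Fluor fluorescence, measured in the same wells as the luciferase read-out. MDA-kb2 cells, 3,000/well, with nilutamide at 3.0uM final and compounds at 15 concentrations, 16 hr at 37C, 0% CO2.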

[5] = qHTS assay to identify small molecule agonists of the estrogen receptor beta (ER-beta) signaling pathway - cell viability counter screen (AID 1259380); also: nearly all actives have a fitted effect of over 30% in size; also: potency is read from the fitted curve at half-maximal effect
Method in brief: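 Luminescence read-out (CellTiter-Glo, 30 min, room temp) taken in the same wells as the beta-lactamase reporter assay; ER-beta-UAS-bla HEK293T cells exposed to DMSO-dissolved compounds for 16 hr at 37C in 2% charcoal-stripped FBS medium.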

[6] = target: Estrogen receptor (Homo sapiens) (UniProt P03372); assay: qHTS assay to identify small molecule agonists of the estrogen receptor alpha (ER-alpha) signaling pathway in the presence of an antagonist (AID 1259383; calls by dose curve; also: top concentration of the series differs between compounds; nearly all actives have a fitted effect of over 15% in size)
Estrogen receptor (Homo sapiens), sequence (P03372 whole entry, looked up): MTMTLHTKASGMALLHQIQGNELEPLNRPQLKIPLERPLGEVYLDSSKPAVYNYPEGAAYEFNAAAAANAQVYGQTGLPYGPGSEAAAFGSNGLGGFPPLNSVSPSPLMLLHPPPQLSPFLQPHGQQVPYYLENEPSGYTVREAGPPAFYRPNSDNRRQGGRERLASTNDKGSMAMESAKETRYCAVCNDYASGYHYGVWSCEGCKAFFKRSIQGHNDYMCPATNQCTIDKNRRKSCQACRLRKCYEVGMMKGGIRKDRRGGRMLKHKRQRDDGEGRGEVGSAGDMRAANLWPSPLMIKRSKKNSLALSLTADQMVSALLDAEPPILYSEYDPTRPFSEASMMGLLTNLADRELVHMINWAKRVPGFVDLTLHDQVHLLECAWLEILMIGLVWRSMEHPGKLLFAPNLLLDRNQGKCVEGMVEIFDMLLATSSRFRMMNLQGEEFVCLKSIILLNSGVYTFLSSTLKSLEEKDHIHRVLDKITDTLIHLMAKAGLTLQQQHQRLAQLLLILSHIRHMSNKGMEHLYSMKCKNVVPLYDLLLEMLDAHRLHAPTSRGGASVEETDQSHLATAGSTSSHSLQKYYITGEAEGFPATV
Method in brief: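 Luciferase luminescence (ONE-Glo, 30min at room temperature) measured in VM7Luc4E2 cells after 22hr compound exposure at 15 concentrations, with 10.0nM ICI-182,780 final present; cells express endogenous ER-alpha and carry four EREs upstream of luciferase.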

[7] = qHTS assay to identify small molecule agonists or antagonists of the thyroid stimulating hormone receptor (TSHR) signaling pathway - wild type cell line counter screen (AID 1259384; calls by dose curve)
Method in brief: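 Counter screen in untransfected Hek293: compounds (15-point titration, triplicate) plus phosphodiesterase inhibitor Ro20-1724 added after 18 h plating; 30 min RT. Intracellular cAMP via competitive d2/cryptate immunoassay, 1 h incubation.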

[8] = target: Thyrotropin receptor (Homo sapiens) (UniProt P16473); assay: qHTS assay to identify small molecule antagonists of the thyroid stimulating hormone receptor (TSHR) signaling pathway (AID 1259385; calls by dose curve; also: nearly all actives have a fitted effect of over 20% in size)
Thyrotropin receptor (Homo sapiens), sequence (P16473 whole entry, looked up): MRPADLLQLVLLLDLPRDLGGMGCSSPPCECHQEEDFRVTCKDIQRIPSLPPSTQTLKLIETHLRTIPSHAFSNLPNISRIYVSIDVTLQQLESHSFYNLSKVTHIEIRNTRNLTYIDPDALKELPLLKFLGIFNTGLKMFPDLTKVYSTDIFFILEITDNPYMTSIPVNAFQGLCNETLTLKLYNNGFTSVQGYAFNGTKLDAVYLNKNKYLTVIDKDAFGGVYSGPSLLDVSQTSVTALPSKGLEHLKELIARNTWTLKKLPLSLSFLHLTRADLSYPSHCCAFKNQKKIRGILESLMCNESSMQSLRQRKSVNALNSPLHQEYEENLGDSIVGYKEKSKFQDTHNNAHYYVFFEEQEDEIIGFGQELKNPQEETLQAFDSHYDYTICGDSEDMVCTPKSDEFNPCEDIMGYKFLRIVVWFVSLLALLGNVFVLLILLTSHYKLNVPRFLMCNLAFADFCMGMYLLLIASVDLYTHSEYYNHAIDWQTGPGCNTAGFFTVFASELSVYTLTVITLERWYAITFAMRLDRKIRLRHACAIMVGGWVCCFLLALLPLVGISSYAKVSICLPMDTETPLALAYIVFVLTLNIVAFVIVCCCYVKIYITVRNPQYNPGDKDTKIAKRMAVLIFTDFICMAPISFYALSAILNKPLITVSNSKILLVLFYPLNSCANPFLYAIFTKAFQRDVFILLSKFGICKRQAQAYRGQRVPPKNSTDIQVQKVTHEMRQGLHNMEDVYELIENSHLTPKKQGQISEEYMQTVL
Method in brief: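 Antagonist mode: compound-treated TSHR-expressing HEK293 cells were stimulated with 1.5 ng/mL TSH (final) in presence of Ro20-1724 for 30 min at RT. HTRF cAMP detection after 1 h; each compound tested at 15 concentrations, triplicate.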

[9] = qHTS assay to identify small molecule agonists of the estrogen receptor alpha (ER-alpha) signaling pathway in the presence of an antagonist - cell viability counter screen (AID 1259386);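 also: series mostly up to about 92 µM; cells exposed to compounds for 22 h at 37 °C before the viability read; nearly all actives have a fitted effect of over 30% in size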
Method in brief: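 Read-out: CellTiter-Fluor fluorescence after 1hr reagent incubation, measured in the same wells as the luciferase readout. VM7Luc4E2 cells were exposed to 15 compound concentrations with 10.0nM ICI-182,780 for 22hr at 37C.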

[10] = target: Progesterone receptor (Homo sapiens) (UniProt P06401); assay: qHTS assay to identify small molecule agonists of the progesterone receptor (PR) signaling pathway (AID 1346784; calls by dose curve; also: nearly all actives have a fitted effect of over 30% in size)
Progesterone receptor (Homo sapiens), sequence (P06401 whole entry, looked up): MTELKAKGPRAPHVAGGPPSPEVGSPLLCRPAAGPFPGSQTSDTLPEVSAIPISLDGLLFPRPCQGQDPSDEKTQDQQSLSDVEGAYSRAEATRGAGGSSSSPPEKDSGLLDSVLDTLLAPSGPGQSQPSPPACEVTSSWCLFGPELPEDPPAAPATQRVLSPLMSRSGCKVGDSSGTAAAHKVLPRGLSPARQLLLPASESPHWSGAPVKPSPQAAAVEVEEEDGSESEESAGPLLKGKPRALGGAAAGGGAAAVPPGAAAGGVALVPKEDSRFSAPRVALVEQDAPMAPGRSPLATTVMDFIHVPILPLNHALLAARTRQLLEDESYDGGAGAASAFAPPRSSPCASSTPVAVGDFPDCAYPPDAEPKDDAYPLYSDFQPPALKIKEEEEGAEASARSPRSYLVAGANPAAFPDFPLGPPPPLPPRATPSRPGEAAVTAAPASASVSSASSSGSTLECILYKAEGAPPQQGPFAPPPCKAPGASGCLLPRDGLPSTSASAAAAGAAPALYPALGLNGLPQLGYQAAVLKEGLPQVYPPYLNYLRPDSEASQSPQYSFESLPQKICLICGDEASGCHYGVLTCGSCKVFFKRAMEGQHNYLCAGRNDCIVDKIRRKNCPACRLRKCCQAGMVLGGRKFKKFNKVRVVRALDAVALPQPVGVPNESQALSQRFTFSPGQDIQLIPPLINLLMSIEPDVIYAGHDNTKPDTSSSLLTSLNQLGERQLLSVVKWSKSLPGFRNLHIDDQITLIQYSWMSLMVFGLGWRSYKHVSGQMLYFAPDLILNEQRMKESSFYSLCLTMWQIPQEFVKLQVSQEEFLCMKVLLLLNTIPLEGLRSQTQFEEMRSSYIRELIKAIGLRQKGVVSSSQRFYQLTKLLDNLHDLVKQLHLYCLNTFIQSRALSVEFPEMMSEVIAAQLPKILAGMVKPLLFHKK
Method in brief: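 HEK 293T PR-UAS-bla reporter cells, 2% charcoal-stripped FBS; 6 hr settle at 37C/5% CO2, compound (DMSO) 16 hr, LiveBLAzer B/G FRET substrate 2 hr RT, fluorescence intensity read.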

[11] = qHTS assay to identify small molecule antagonists of the progesterone receptor (PR) signaling pathway - cell viability counter screen (AID 1346798); also: nearly all actives have a fitted effect of over 50% in size; also: potency is read from the fitted curve at half-maximal effect
Method in brief: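 Luminescence readout (CellTiter-Glo, 30 min, RT) of viability in PR-UAS-bla HEK293T cells exposed to compound and R5020 agonist for 16 hr at 37C, 5% CO2; run in the same wells as the beta-lactamase reporter read.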

[12] = qHTS assay to identify small molecule agonists of the progesterone receptor (PR) signaling pathway - cell viability counter screen (AID 1346799; calls by dose curve; also: nearly all actives have a fitted effect of over 45% in size)
Method in brief: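 HEK293T PR-UAS-bla, 3,000 cells/well, 2% charcoal-stripped FBS; 6 h settle, compound 16 h at 37C/5% CO2; LiveBLAzer 2 h RT, then CellTiter-Glo 30 min RT, luminescence read.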

[13] = qHTS assay to identify small molecule antagonists of the TGF-beta/Smad signaling pathway - cell viability counter screen (AID 1346824); also: nearly all actives have a fitted effect of over 50% in size
Method in brief: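 Cytotoxicity counter-screen run in the same wells as the beta-lactamase Smad reporter read: CellTiter-Glo luminescence after 30 min at room temperature. HEK 293T SBE-bla cells had 5 hr compound exposure at 37 C with TGF-beta1 (0.25 ng/mL stock).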

[14] = qHTS assay to identify small molecule agonists of the TGF-beta/Smad signaling pathway - cell viability counter screen (AID 1346829); also: top concentration of the series differs between compounds; nearly all actives have a fitted effect of over 45% in size
Method in brief: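 Tox21 qHTS format: SBE-bla HEK 293T cells treated with DMSO-dissolved compounds for 5 hr; CellTiter-Glo luminescence after 30 min at room temperature.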

[15] = qHTS assay to identify small molecule agonists of the TGF-beta/Smad signaling pathway (AID 1346859; active = well fitted activation curve with a large enough effect in the signal ratio in the repeat runs, not every such curve was filed as active; the % refers to the signal ratio; also: series mostly up to about 77 µM)
Method in brief: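 Read-out: fluorescence at 460 and 530 nm (405 nm excitation) after a 2 hr room-temperature incubation with beta-lactamase FRET substrate. SBE-bla HEK 293T cells had been treated with test compounds for 5 hr at 37 C.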

[16] = target: Thyrotropin-releasing hormone receptor (Homo sapiens) (UniProt P34981); assay: qHTS assay to identify small molecule antagonists of the thyrotropin-releasing hormone receptor (TRHR) signaling pathway (AID 1346877; active = well fitted inhibition curve with a large enough effect in the repeat runs, not every such curve was filed as active; also: series mostly up to about 51 µM)
Thyrotropin-releasing hormone receptor (Homo sapiens), sequence (P34981 whole entry, looked up): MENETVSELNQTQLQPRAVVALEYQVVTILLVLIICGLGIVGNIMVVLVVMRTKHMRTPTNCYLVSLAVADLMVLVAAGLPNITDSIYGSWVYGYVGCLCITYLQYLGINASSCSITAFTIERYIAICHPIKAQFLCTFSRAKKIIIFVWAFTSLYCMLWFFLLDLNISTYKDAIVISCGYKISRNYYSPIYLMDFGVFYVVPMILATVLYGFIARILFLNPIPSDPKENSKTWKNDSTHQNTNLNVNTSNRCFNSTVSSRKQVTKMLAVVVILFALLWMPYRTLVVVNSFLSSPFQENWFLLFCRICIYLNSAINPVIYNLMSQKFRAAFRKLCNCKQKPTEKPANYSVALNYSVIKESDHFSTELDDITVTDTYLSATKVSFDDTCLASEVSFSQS
Method in brief: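 HEK293/TRHR cells, 18 h, 37 °C; Ca2+ dye 2 h; cpd 5 min RT; TRH 1 nM final; fluorescence read 3 min, 1 s intervals; 15 concs, triplicate.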

[17] = qHTS assay to identify small molecule antagonists of the estrogen receptor beta (ER-beta) signaling pathway - cell viability counter screen (AID 1259382); also: nearly all actives have a fitted effect of over 55% in size; also: potency is read from the fitted curve at half-maximal effect
Method in brief: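 Luminescent ATP read-out (CellTiter-Glo, 30 min, RT) taken in the same wells as the bla reporter assay. HEK293T ER-beta-UAS-bla cells in 2% charcoal-stripped FBS were exposed to compounds with 1nM E2 for 16 hr at 37C.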

[18] = target: Progesterone receptor (Homo sapiens) (UniProt P06401); assay: qHTS assay to identify small molecule antagonists of the progesterone receptor (PR) signaling pathway (AID 1346795; active = well fitted inhibition curve with a large enough effect in the signal ratio in the repeat runs, not every such curve was filed as active; the % refers to the signal ratio; also: potency is read from the fitted curve at half-maximal effect)
Method in brief: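 Beta-lactamase reporter, HEK293T PR-UAS-bla line; 2% charcoal-stripped FBS; 6 hr pre-incubation, 37C/5% CO2. Compound + R5020 1 nM final, 16 hr. LiveBLAzer B/G FRET substrate, 2 hr RT; fluorescence intensity read.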

Measured: Potency

Cc1ccc(C(C)(C)O)cc1
not listed: [17] | [18]
inactive: all other assays above

FC(F)(F)c1ccccc1Cl
not listed: [1] | [3] | [7] | [8] | [18]
inactive: all other assays above

CN1CC(=O)N2[C@H](c3ccc4c(c3)OCO4)c3[nH]c4ccccc4c3C[C@@H]2C1=O
not listed: [2] | [3] | [9] | [18]
inactive: all other assays above

C=COCC(C)C
not listed: [2] | [3] | [8] | [10] | [18]
inactive: all other assays above

CC1CC(OC(=O)C(O)c2ccccc2)CC(C)(C)N1C (stereo not given)
not listed: [1] | [6] | [12]
inactive: all other assays above

C=C(C)CCCC(C)CCO (stereo not given)
not listed: [1] | [6] | [9]
inactive: all other assays above

CCC(C)COC(=O)CC(C)C (stereo not given)
active: [5] 30.6 µM | [11] 9.69 µM
not listed: [1] | [9] | [12] | [17] | [18]
inactive: all other assays above

Nc1ncnc2c1ncn2[C@H]1CC[C@@H](CO)O1
not listed: [1] | [6]
inactive: all other assays above

CCCCCCCCOc1ccc(C(=O)O)cc1
active: [18] 48 µM
not listed: [1] | [3] | [5] | [6] | [11] | [12]
inactive: all other assays above

Cc1ccc2c(Br)cc(Br)c(O)c2n1
inactive: [2] | [4] | [17] | [7] | [8] | [13] | [14] | [15] | [16]
active: [5] 11.9 µM | [18] 18.8 µM

Cc1cc(O)ccc1O
inactive: [2] | [13] | [14] | [15] | [16]
active: [3] 55.1 µM | [5] 61.8 µM | [17] 61.8 µM

CO/N=C(/C(=O)N[C@@H]1C(=O)N2C(C(=O)O)=C(COC(N)=O)CS[C@H]12)c1ccco1
not listed: [6] | [9] | [10] | [18]
inactive: all other assays above

CCOC(=O)c1ccccc1C(=C1C=C(Br)C(=O)C(Br)=C1)c1cc(Br)c(O)c(Br)c1
active: [5] 57.5 µM | [18] 18.2 µM
inactive: [1] | [6] | [7] | [8] | [9] | [13] | [14] | [15]

Oc1c(I)cc(I)c2cccnc12
active: [3] 6.68 µM
inactive: [6] | [7] | [8] | [10] | [11] | [13] | [14] | [15] | [16]
